This excerpt belongs to a sample that is enriched for hits.
Algae TAG accum: increases triacylglycerol in Chlamydomonas reinhardtii; Chlamydomonas reinhardtii TAG, Nile Red fluorescence, 72 h; calls only at 10 µM (by protocol); actives 0.84% (n = 44,000); AID 1159537; call rule not given here;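 note: hits raise Nile Red signal meaning more stored TAG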
Calls only; 0 = inactive; + = active, no number.

SMILES	Algae TAG accum
NC(=NOCC(=O)Nc1ccc([N+](=O)[O-])cc1)c1nonc1N	0
Cc1cc(Oc2ccc(C#N)cc2)nc(-c2ccccc2O)n1	0
c1ccc(CCN2CCN(c3ccccc3)CC2)cc1	+
O=C(C1CCN(Cc2ccccc2O)CC1)N(CCO)Cc1ccccc1	0
COc1cccc(C(=O)Nc2ccc3oc(-c4ccncc4)nc3c2)c1	+
CCCCC(C(=O)Nc1cccc(C)c1)N1C(=O)c2ccccc2C1=O (stereo not given)	0
Cc1cc(Br)ccc1OCCCN1CCCC1	0
COc1cc(C(=O)Nc2cccc(F)c2)cc(OC)c1OC	0
c1cc(CN2CCOCC2)cs1	0
CC1Cc2ccccc2N1C(=O)c1ccc2nc(N3C(=O)c4ccccc4C3=O)sc2c1 (stereo not given)	0
CC(C)C(=O)Nc1ccc(NC(=O)COc2ccc([N+](=O)[O-])cc2)cc1	0
CC1CCCN(CCOCCOc2ccccc2)C1 (stereo not given)	0
COc1ccc(NC(=O)COc2ccc(Br)cc2C)cc1OC	0
COCCN1C(=O)C(=O)C(=C(O)c2ccc(OC)c(C)c2)C1c1ccc([N+](=O)[O-])cc1 (stereo not given)	0
CCOc1cccc(OCCN2CCOCC2)c1	0
O=S(=O)(c1ccc(Cl)cc1)n1cccn1	0
COc1cc(C(=O)N2CCN(Cc3ccc(OC)c(OC)c3OC)CC2)cc(OC)c1OC	0
CN1CCN(CCCOc2ccc(C(=O)c3ccccc3)cc2)CC1	0
COc1ccc(N2C(=O)C(O)=C(C(C)=O)C2c2ccc(OC)c(OC)c2)cc1 (stereo not given)	0
COc1cc(C(=O)Nc2cccc(C(=O)c3ccc(C)c(C)c3)c2)cc(OC)c1OC	+
Cc1ccc(OCCCCN2CCOCC2)c(C)c1	0
Cc1ccc(OCCCn2ccnc2)c([N+](=O)[O-])c1	0
Cc1cc(Cl)cc(C)c1OCCn1ccnc1	+
Cc1cc(Oc2ccc([N+](=O)[O-])cc2)nc(NCc2ccccc2)n1	0
CCCCOc1ccc(CN2CCN(c3ccc([N+](=O)[O-])cc3)CC2)cc1	+
SMILES	Algae TAG accum
O=C(Nc1ccc2c(c1)OCO2)c1c(F)c(F)c(F)c(F)c1F	+
OC(Cc1ccccc1)c1ccccc1 (stereo not given)	0
O=C(NCCO)C(=O)Nc1ccccc1	0
O=C(c1ccc(CN2CCc3ccccc3C2)cc1)N1CCN(c2ccccc2F)CC1	+
CCOc1ccc(N(CC(=O)NCc2cccnc2)S(C)(=O)=O)cc1	0
OC(COc1ccccc1Br)CN(C1CCCCC1)C1CCCCC1 (stereo not given)	0
COc1ccc(CN2CCN(Cc3cc(OC)c(OC)cc3[N+](=O)[O-])CC2)cc1OC	0
Cc1ccc(C(=O)Nc2cccc(C=CC(=O)O)c2)o1	0
COc1ccc(CN(C)C2CCCCC2)c(C)c1C	+
CCC(=O)Nc1ccc2oc(-c3cccc(Cl)c3)nc2c1	0
COc1cc(CN2CCN(Cc3ccc([N+](=O)[O-])cc3)CC2)cc(OC)c1	+
CCn1c(=O)c([N+](=O)[O-])c(NC2CCCCC2)c2ccccc21	0
CN1CCC(N(C)Cc2ccc(Cl)c(Cl)c2)CC1	0
COc1ccc(OC)c(NC(=O)CSc2nnc(-c3ccc(Cl)cc3Cl)n2N)c1	0
COc1cccc(CN2CCN(Cc3cc(OC)c(OC)c(OC)c3)CC2)c1OC	0
O=C(C1CCN(CC2CCCCC2)CC1)N1CCN(c2ccccc2F)CC1	+
Cc1cc(C)c(S(=O)(=O)N2CCOCC2)cc1N(C)S(=O)(=O)c1ccccc1	0
COc1ccccc1CC(=O)NC12CC3CC(CC(C3)C1)C2	0
O=[N+]([O-])c1ccccc1CN1CCCC1	0
Cc1ccc(C(=O)Nc2ccc3oc(-c4ccncc4)nc3c2)cc1C	+
COc1ccc(NC(=O)Cc2nnc(NC(=O)Nc3ccc(Cl)cc3)s2)cc1	0
CCc1nc2c(cnn2-c2ccccc2)c(=O)n1-c1cccnc1	0
CCN1CCN(CC(O)COCc2ccc(OC)c(OC)c2)CC1 (stereo not given)	0
Cc1cccc(OCCCCN2CCCCC2)c1	0
O=[N+]([O-])c1ccc(CN2CCN(C3CCCC3)CC2)cc1	+
SMILES	Algae TAG accum
Clc1ccc(CN2CCOCC2)cc1Cl	0
O=S(=O)(c1ccc(F)cc1)n1cccc1	+
CCN(CC)C(=O)CSc1nc(O)c(C)c(=O)n1-c1ccccc1	0
COc1ccccc1N1CCN(C2CCN(Cc3ccc4c(c3)OCO4)CC2)CC1	0
CCN(CC(O)COc1ccc(Br)cc1)C1CCCCC1 (stereo not given)	+
Clc1cc(Br)ccc1OCCN1CCOCC1	0
Cc1nc2ccc(NC(=O)Nc3ccc(N(C)C)cc3)cc2nc1C	0
COc1ccc(CN2CCCC(O)C2)cc1C (stereo not given)	0
O=S(=O)(c1ccc(F)cc1)c1ccc(F)cc1	0
C=CCn1c(SCC)nnc1-c1ccc([N+](=O)[O-])cc1	0
COc1cccc(NC(=O)c2cc3ccccc3o2)c1	0
COc1cc(C(=O)Nc2ccc(S(=O)(=O)NC(C)=O)cc2)cc(OC)c1OC	0
Cc1ccc(NC(=O)CCC(=O)O)c(C)c1	0
CC(C)(Oc1ccc(Cl)cc1)C(=O)Nc1ncn[nH]1	0
OC(CNCCc1ccccc1)c1ccccc1 (stereo not given)	+
CC1(C)CC(=O)C2=C(C1)Nc1ccccc1NC2c1ccc(-c2ccccc2[N+](=O)[O-])o1 (stereo not given)	0
COc1ccc(CN2CCN(Cc3ccc(SC)cc3)CC2)c(OC)c1OC	0
O=C(Nc1cccnc1)C(=O)Nc1cccnc1	0
Cc1ccc(S(=O)(=O)n2ccc(C)n2)cc1	0
CC1(C)CC(=O)C2=C(C1)N(c1cccc(O)c1)C(=O)CC2c1ccccc1 (stereo not given)	0
O=C(Nc1ccc(Cl)cc1Cl)c1ccccc1	0
Cc1ccc(OCCn2ccnc2)c(Cl)c1	0
CN1CCC(N(C)Cc2coc3ccccc3c2=O)CC1	0
O=[N+]([O-])c1ccc(CNC2CCCCCC2)cc1	+
Cc1ccccc1C(=O)N1CCC(C(=O)Nc2ccc(I)cc2)CC1	0
SMILES	Algae TAG accum
CN1CCN(Cc2ccc(-c3ccccc3Cl)o2)CC1	+
Cc1cccc(NC(=O)c2ccccc2-c2ccccc2C(=O)O)c1C	0
CC(=O)Nc1ccc(NCc2ccc(Cl)cc2)cc1	0
Cc1ccc(OCCCCN2CCCC2)cc1C	+
O=C(Nc1ccc2oc(-c3ccncc3)nc2c1)c1ccccc1	0
COc1ccc(NC(=O)c2ccccc2N)c(OC)c1	0
Cc1ccc(OCCCN2CCCCC2)c(C)c1	0
O=c1c(CN2CCN(CCO)CC2)coc2ccc(Cl)cc12	0
CC(=O)C(C(=N)N1CCCC1)=C(C)O	0
Cc1ccc(C(=O)N2CCC(C(=O)O)CC2)cc1	0
CC1CCN(C2CCN(CCc3ccccc3)CC2)CC1	0
COc1ccc(C)cc1NC(=O)C(=O)NCCC1=CCCCC1	0
O=C(c1ccc(Cl)cc1Cl)N1CCN(c2ccccc2F)CC1	0
O=C(O)CNC(=O)NC12CC3CC(CC(C3)C1)C2	0
COc1ccc(S(=O)(=O)N2CCN(Cc3ccc([N+](=O)[O-])cc3)CC2)cc1	0
O=C(Nc1nc2c(s1)CCCC2)c1cccc(Cl)c1	0
Cc1ccc(NS(=O)(=O)c2ccc(Br)cc2)cc1C	0
